Data: PubChem BioAssay (EPA / NIEHS)
Calls of active or inactive are those of the source. How the source made its calls: active means hit-call score of the fitted dose curve at least 0.9, where 1 is the maximum; inactive means score below 0.9.

What follows are compounds tested against Estrogen receptor (Homo sapiens) (UniProt P03372) (assay: CCTE_Deisenroth_AIME_384WELL_LUC_Shift: CCTE's 384-well Estrogen Receptor Transactivation Assay with AIME metabolic competence data shift (ERTA luciferase; difference in metabolism positive and negative), Deisenroth Lab (AID 2284041);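 further: shift is response with S9 minus without S9 so positive means metabolism raised ER signal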).
Chain of Estrogen receptor (Homo sapiens) (P03372 whole entry, looked up): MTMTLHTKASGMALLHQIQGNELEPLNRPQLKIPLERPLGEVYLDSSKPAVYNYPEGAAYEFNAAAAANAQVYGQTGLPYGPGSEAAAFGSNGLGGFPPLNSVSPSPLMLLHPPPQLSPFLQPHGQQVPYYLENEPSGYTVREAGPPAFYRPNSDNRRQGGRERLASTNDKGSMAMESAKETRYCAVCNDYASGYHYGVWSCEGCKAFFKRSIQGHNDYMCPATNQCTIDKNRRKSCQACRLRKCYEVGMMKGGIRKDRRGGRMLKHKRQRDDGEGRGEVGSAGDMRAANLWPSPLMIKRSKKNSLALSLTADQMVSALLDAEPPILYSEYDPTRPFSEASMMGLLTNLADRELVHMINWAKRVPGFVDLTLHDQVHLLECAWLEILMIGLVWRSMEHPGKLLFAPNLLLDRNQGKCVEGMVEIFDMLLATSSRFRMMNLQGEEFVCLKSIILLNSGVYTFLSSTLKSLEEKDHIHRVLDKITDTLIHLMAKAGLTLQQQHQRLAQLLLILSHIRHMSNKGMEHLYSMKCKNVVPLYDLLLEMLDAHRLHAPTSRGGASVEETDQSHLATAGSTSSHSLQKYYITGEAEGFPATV
Method: CCTE_Deisenroth_AIME_384WELL (AIME metabolism assay) is a cell-based, single-readout assay that uses VM7Luc4E2, a human mammary gland/breast cell line, with measurements taken at 24 hour after chemical dosing in a 384-well plate.CCTE_Deisenroth_AIME_384WELL_LUC_Shift is one of two analysis components calculated from the CCTE_Deisenroth_AIME_384WELL assay. […] AIME is optimized to impart phase I hepatic metabolism using phenobarbital/beta-naphthoflavone induced hepatic S9 from male Sprague Dawley rats. Parent chemicals are incubated for 2 hours in the AIME assay prior to transfer to the VM7Luc ERTA assay plate. […] The metabolic curve shift response is defined as the pairwise difference between the positive (AEID 2488) and negative (AEID 2490) normalized response values at each concentration for a given chemical across replicate experiments. The pairwise differences form the basis for a concentration-response curve. Standard curve fit analysis identfiied chemicals where the calculated shift was greater than the shift-derived baseline cutoff. A positive hit designation in this endpoint indicates a significant shift trend in the positive direction for bioactivation.
The AIME procedure consists of a preparative "pre-stamping" step using a barium chloride/poly-L-lysine (PLL) solution followed by "stamping" the lid in alginate-hepatic S9 (metabolism positive) or alginate-water (metabolism negative) to form microspheres. Once stamping is completed, the AIME lids are placed in duplicate microplates (metabolism positive or negative) containing chemical solutions and incubated for two hours to facilitate metabolic reactions. The conditioned medium, containing parent chemical or metabolites, is then transferred to the cell-based VM7Luc Estrogen Receptor Transactivation Assay (ERTA) for 24 hours. A typical experimental design tests a 10-point concentration series (0.002 - 200 uM) for 8 compounds (96-well format)1 or 32 compounds (384-well format)2 in single technical replicate. AIME assay controls include trans-stilbene (bioactivated control) and ethylparaben (bioinactivated control). ERTA assay plate controls include 17-beta estradiol (positive control) and DMSO (solvent control). Experiments typically comprise a minimum of four experimental replicates (n=4).
`CNC` was tested, and the outcome was “inactive”. For `OCC(O)CCl` (stereo not drawn), the AC50 was 2.81 nM (active). In the case of `CNC(=O)O/N=C/C(C)(C)S(C)=O` (stereo not drawn), the outcome is reported as “inactive”. For `CC(C)(C)c1cc(O)ccc1O`, the AC50 was 30700 nM (active). `NNC(=S)NN` was tested, and the outcome was “inactive”. `C=C(C)C#N` was tested, and the outcome was “inactive”. In the case of `CCOC(=O)Nc1cccc(OC(=O)Nc2ccccc2)c1`, the outcome is reported as “inactive”. `COP(=O)(OC)O/C(=C\Cl)c1cc(Cl)c(Cl)cc1Cl` was tested, and the outcome was “inactive”. For `COc1ccc(C=O)cc1`, the outcome was “inactive”. In the case of `CCC(C)(C)c1ccc(O)c(C(C)(C)CC)c1`, the outcome is reported as “inactive”. `COP(=O)(OC)OC` was tested, and the outcome was “inactive”. For `CC(=O)C=C(C)C`, the outcome was “inactive”. `O=S(=O)(c1ccc(Cl)cc1)c1ccc(Cl)cc1` was tested, and the outcome was “inactive”. With `CC(=O)[O][Hg][c]1ccccc1` the outcome was “inactive”. `ClC(Cl)=C(Cl)C(Cl)=C(Cl)Cl` was tested, and the outcome was “inactive”. In the case of `CCOP(=S)(OCC)SCSP(=S)(OCC)OCC`, the outcome is reported as “inactive”. `Cc1ccc(N)cc1Cl` was tested, and the outcome was “inactive”. In the case of `O=C1C(Cl)=C(Cl)C(=O)c2ccccc21`, the outcome is reported as “inactive”. `[O-][Cl+2]([O-])O` was tested, and the outcome was “inactive”. `O=C(NCO)NCO` was tested, and the outcome was “inactive”. In the case of `CC1(C)CCC(Cc2ccc(Cl)cc2)C1(O)Cn1cncn1` (stereo not drawn), the outcome is reported as “inactive”. In the case of `c1cc[c]([Hg][c]2ccccc2)cc1`, the AC50 is reported as 365 nM (active). For `O=C(Cc1ccccc1)c1ccccc1`, the outcome was “inactive”. With `O=C1CCCN1` the outcome was “inactive”. With `CCCCCCCCSC(=O)Oc1cc(Cl)nnc1-c1ccccc1` the outcome was “inactive”. With `CC(C)(c1ccccc1)c1ccc(O)c(C(C)(C)c2ccccc2)c1` the outcome was “inactive”. With `CC(=O)c1cc(C(C)(C)C)cc2c1CCC2(C)C` the outcome was “inactive”. `NC(=O)O` was tested, and the outcome was “inactive”.
